Results on 11 compounds are retold here after article PMC5540273 (PLoS ONE, 2017).

Common to all, as to details: concentration: 1 μM,replicates: in singlicate; n = 1
The subject of experiment [1] is BMX.
Experiment [2] has as its system BRAF.
In experiment [3] the test system is T1, BRK.
T1 construct: gene PTK6

Experiment [4] concerns BRSK1.
Experiment [5] has as its system BRSK2.
Experiment [6] concerns BTK.
Experiment [7] deals with BUB1.
The test system of experiment [8] is CAMK1B.
In experiment [9] the test system is CAMK1D.
Experiment [10] relates to CAMK1G.
Experiment [11] has as its system CAMK1.
Experiment [12] has as its system CAMK2A.
The test system of experiment [13] is CAMK2B.
The test system of experiment [14] is CAMK2D.
Experiment [15] deals with CAMK2G.
In experiment [16] the test system is CAMK4.
Experiment [17] relates to CAMKK1.
Experiment [18] concerns CAMKK2.
Experiment [19] has as its system CASK.
Experiment [20] deals with T2, CDC2L1.
T2 construct: gene CDK11B
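Also: KINOMEscan kinase panel screen.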

For the compound `CC(C)S(=O)(=O)N1CCN(Cc2ccc3c(c2)nc(NC(=O)c2ccsc2)n3C[C@H](O)c2ccccc2)CC1` [GW635815], the “%Inh” value in experiment [1] was 10%; in [2], 0%; in experiment [3], 8%; in experiment [4], 0%; in experiment [5], 0%; in experiment [6], 0%. Further, the “%Inh” value in experiment [7] was determined as 13%; in experiment [8] it was 0%; in experiment [9], 12%; in experiment [10] it was 19%; in experiment [11], 25%; in [12], 0%. Moreover, the “%Inh” value in experiment [13] was determined as 0%; in experiment [14], 11%; in experiment [15] it was 39%; in experiment [16] it was 0%; in experiment [17], 44%; in experiment [18], 61%. The “%Inh” value in [19] is given as 22%; in [20], 0%.
For `Cn1ccc2ncnc(Oc3ccc(NC(=O)Nc4cccc(C(F)(F)F)c4)c(F)c3)c21`, the “%Inh” value in experiment [1] worked out at 1%; in experiment [2], 62%; in experiment [3], 0%; in [4], 0%; in [5], 2%; in [6], 30%. Further, the “%Inh” value in experiment [7] stood at 0%; in [8], 0%; in experiment [9], 12%; in [10], 11%; in experiment [11], 0%; in experiment [12], 6%. Also, the “%Inh” value came out at 8% in experiment [13]; 6% in [14]; 10% in experiment [15]; 15% in experiment [16]; 18% in experiment [17]; 19% in experiment [18]. Besides, the entries for the “%Inh” value in experiment [19] and in experiment [20] were 0% and 19%, respectively.
Take `COC(=O)c1cccc(NC(=O)NC2CCN(c3ccnc(NCc4ccc(F)cc4)n3)CC2)c1` [GSK1379860]: the “%Inh” value stood at 11% in [1]; 2% in [2]; 10% in experiment [3]; 0% in [4]; 0% in experiment [5]; 0% in experiment [6]. Moreover, the “%Inh” value in experiment [7] is 21%; in experiment [8], 67%; in [9], 0%; in experiment [10] it was 0%; in experiment [11], 0%; in experiment [12], 0%. The “%Inh” value in experiment [13] turned out to be 0%; in [14], 0%; in experiment [15] it was 1%; in experiment [16], 0%; in experiment [17], 0%; in experiment [18] it was 0%. Also, the “%Inh” value in experiment [19] and in [20] was 0% each time.
On to `O=C(Nc1n[nH]c2cc(-c3ccco3)ccc12)C1CC1` [SB-737447], for which the “%Inh” value in experiment [1] stood at 0%; in experiment [2], 0%; in experiment [3], 0%; in [4], 31%; in experiment [5] it was 46%; in [6], 0%. Moreover, the “%Inh” value in [7] turned out to be 0%; in experiment [8], 0%; in [9] it was 0%; in experiment [10], 100%; in experiment [11], 5%; in experiment [12] it was 39%. Moreover, the “%Inh” value in experiment [13] was 34%; in experiment [14], 3%; in experiment [15], 4%; in experiment [16], 0%; in experiment [17] it was 4%; in experiment [18], 5%. Besides, the “%Inh” value in experiment [19] is listed as 17%; in experiment [20], 0%.
Consider `Cc1ccn2nc(-c3ccc(F)cc3)c(-c3ccncc3)c2c1.Cl` [GW457859], for which the “%Inh” value in [1] turned out to be 8%; in experiment [2], 49%; in [3], 0%; in experiment [4], 0%; in experiment [5], 0%; in [6], 22%. Also, the “%Inh” value in experiment [7] amounted to 87%; in experiment [8] it was 30%; in experiment [9], 1%; in experiment [10], 0%; in experiment [11], 16%; in experiment [12], 0%. Besides, the “%Inh” value is given as 0% in experiment [13]; 0% in [14]; 15% in experiment [15]; 0% in experiment [16]; 0% in experiment [17]; 9% in experiment [18]. The “%Inh” value in experiment [19] was 6%; in [20], 0%.
In the case of `C[C@@H]1CCN(C(=O)N2CCCC2)C[C@@H]1N(C)c1ncnc2[nH]ccc12`, the “%Inh” value in experiment [1] is reported as 1%; in experiment [2] it was 11%; in experiment [3], 0%; in experiment [4] it was 0%; in [5] it was 5%; in experiment [6], 1%. In addition, the “%Inh” value in experiment [7] is recorded as 25%; in experiment [8], 18%; in experiment [9], 8%; in [10] it was 5%; in experiment [11], 5%; in experiment [12], 2%. The “%Inh” value is reported as 0% in experiment [13]; 12% in experiment [14]; 14% in experiment [15]; 19% in experiment [16]; 15% in [17]; 8% in experiment [18]. The “%Inh” value is listed as 0% in [19] and 3% in [20].
For the compound `CC(=O)Nc1ccc(-c2cc3ncnc(SCC(=O)O)c3s2)cc1`, the “%Inh” value in experiment [1] is 0%; in experiment [2] it was 4%; in experiment [3], 0%; in experiment [4], 28%; in experiment [5] it was 3%; in [6] it was 0%. For the same compound, the “%Inh” value in [7] amounted to 47%; in [8], 0%; in experiment [9], 0%; in experiment [10] it was 19%; in experiment [11], 0%; in experiment [12], 55%. Also, the “%Inh” value in experiment [13] is 58%; in experiment [14], 21%; in [15], 18%; in [16], 23%; in [17], 90.6%; in experiment [18], 92.3%. Also, the “%Inh” value was found to be 8% in experiment [19] and 9% in [20].
On to `COc1cc2nccc(Nc3ccc(Oc4ccccc4)cc3)c2cc1OC.Cl` [GI261656], for which the “%Inh” value is listed as 36% in experiment [1]; 0% in experiment [2]; 96.1% in experiment [3]; 0% in experiment [4]; 0% in [5]; 93.3% in experiment [6]. Also, the “%Inh” value in [7] came to 31%; in experiment [8], 23%; in [9] it was 2%; in experiment [10], 0%; in [11], 20%; in [12] it was 0%. The “%Inh” value in [13] came to 0%; in experiment [14], 16%; in [15], 18%; in experiment [16] it was 0%; in [17] it was 7%; in experiment [18], 17%. Moreover, the “%Inh” value in [19] and in [20] was 0% each time.
With `COc1cc2ncn(-c3cc(OCC4CCCCC4)c(C(N)=O)s3)c2cc1OC` [GSK204559], the “%Inh” value is on record as 10% in experiment [1]; 0% in experiment [2]; 8% in [3]; 30% in experiment [4]; 45% in experiment [5]; 0% in experiment [6]. Also, the “%Inh” value in experiment [7] was 17%; in [8], 6%; in experiment [9] it was 16%; in experiment [10], 11%; in experiment [11], 13%; in experiment [12] it was 0%. The “%Inh” value in [13] came out at 0%; in experiment [14], 5%; in experiment [15], 33%; in experiment [16] it was 0%; in experiment [17], 12%; in [18], 26%. Moreover, the figures for the “%Inh” value in experiment [19] and in experiment [20] were 19% and 0%, respectively.
With `CC(=O)c1c(-c2ccncc2)[nH]c(-c2ccncc2)c1C` [GW493036], the “%Inh” value in experiment [1] worked out at 0%; in experiment [2], 19%; in [3], 3%; in experiment [4] it was 0%; in experiment [5], 0%; in experiment [6] it was 7%. For the same compound, the “%Inh” value in experiment [7] came to 84%; in experiment [8], 0%; in experiment [9], 20%; in experiment [10] it was 0%; in [11] it was 26%; in experiment [12] it was 0%. In addition, the “%Inh” value in experiment [13], in experiment [14], in experiment [15], in experiment [16], in experiment [17] and in experiment [18] was 0% throughout. In addition, the “%Inh” value in [19] worked out at 25%; in experiment [20] it was 0%.
With `CNC(=O)c1ccccc1Nc1nc(Nc2cccc(CS(C)(=O)=O)c2)ncc1C.O=CO` [GSK1520489], the “%Inh” value in experiment [1] is reported as 97.2%; in experiment [2], 59%; in experiment [3], 99.7%; in [4], 65%; in [5], 79%; in [6], 95.4%. The “%Inh” value in [7] is given as 88%; in experiment [8], 14%; in experiment [9], 40%; in experiment [10], 29%; in experiment [11], 76%; in [12], 1%. For the same compound, the “%Inh” value in experiment [13] is reported as 0%; in experiment [14], 16%; in [15] it was 34%; in [16] it was 0%; in [17], 88%; in experiment [18], 91.2%. The “%Inh” value in experiment [19] is listed as 59%; in [20], 0%.
